Results from PubChem BioAssay (NCI).
This is part of a sample that, as a whole, favours compounds with a hit. Of some 83,000 tested, about 20% had one in any assay.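 Growth was measured after 48 h exposure to one concentration of compound in 96-well plates. Values under 10 count as active.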 Values without a mark were called inactive. Calls of active or inactive are those of the source.

Columns and labels:
Experiment in all cases: NCI-60 one-dose screen, 48 h (100 = growth as untreated, 0 = no growth, -100 = all killed)
Settings in all cases: 10 µM unless noted
[1] = tested on: NCI-H23 lung
[2] = tested on: NCI-H226 lung
[3] = tested on: NCI-H322M lung
[4] = tested on: HOP-62 NSCLC
[5] = tested on: NCI-H460 lung
[6] = tested on: HOP-92 NSCLC
[7] = tested on: NCI-H522 lung
[8] = tested on: A549/ATCC NSCLC
[9] = tested on: 786-0 renal
[10] = tested on: COLO 205 colon
[11] = tested on: DU-145 prostate
[12] = tested on: K-562 leukemia
[13] = tested on: MALME-3M melanoma
[14] = tested on: MDA-MB-231 breast
[15] = tested on: RXF 393 renal
[16] = tested on: SF-268 CNS
[17] = tested on: SF-295 CNS
[18] = tested on: SF-539 CNS
[19] = tested on: UACC-257 melanoma
[20] = tested on: M14 melanoma

Compound	growth [1]	growth [2]	growth [3]	growth [4]	growth [5]	growth [6]	growth [7]	growth [8]	growth [9]	growth [10]	growth [11]	growth [12]	growth [13]	growth [14]	growth [15]	growth [16]	growth [17]	growth [18]	growth [19]	growth [20]
COC(=O)[C@]1(C)CCC[C@]2(C)[C@H]3C[C@H]4C(C(C)C)=C[C@]3(CC[C@H]21)[C@@H]1C(=O)CC[C@H](OCCC#N)[C@@H]14	84.7%	74.3%	106%	95%	94.7%	76.6%	89.9%	92.2%	81%	85.2%	89.2%	89.9%	85.9%	73.9%	55.5%	74.3%	77.7%	91.7%	99.1%	82.5%
NC(=O)c1cccc(-n2ccc3cc(NC(=O)c4ccc(N5CCOCC5)c(C(F)(F)F)c4)ccc32)n1	77.5%	66.3%	57.1%	44.5%	43.8%	66.8%	58.9%	42.7%	19.1%	34.4%	60.8%	36.6%	65.4%	49.6%	-21.1% (active)	66.8%	-52.1% (active)	-15.4% (active)	74.6%	66.5%
Cc1sc2nc(NCCc3c[nH]c4ccc(Cl)cc34)[nH]c(=O)c2c1C	61.6%	70.6%	61.2%	34.7%	18.6%	46%	-23.9% (active)	0.107% (active)	56.5%	22.3%	62.2%	22.3%	60.2%	31.1%	7.63% (active)	15.5%	50.7%	40.1%	32.6%	26.5%
N#Cc1ccc2c(c1)C(=O)c1c-2n(CCCN)c(=O)c2cc([N+](=O)[O-])ccc12	-57.6% (active)	-71.6% (active)	-81.5% (active)	-89.5% (active)	-100% (active)	-2.3% (active)	-72.2% (active)	-100% (active)	-90% (active)	-100% (active)	-100% (active)	-100% (active)	-82.3% (active)	-100% (active)	-87.9% (active)	-92.1% (active)	-73.9% (active)	-98.2% (active)	-100% (active)	-100% (active)
Cc1cc(=O)n(C(=O)Nc2ccccc2Cl)c2cc(O)ccc12	98.6%	98.7%	88.7%	89.2%	100%	79.7%	95.2%	101%	103%	100%	108%	109%	93%	101%	109%	95.8%	101%	97.8%	96.5%	96.4%
CCO/C=N/C1=C(C#N)C(c2ccc(Cl)cc2)c2sc3c(F)cccc3c2O1 (stereo not given)	76.2%	88.6%	92.3%	58.4%	25.6%	77.1%	-6.96% (active)	53.4%	71.5%	95.7%	88.2%	24.6%	71.3%	71.3%	76.9%	68.5%	52.8%	81.6%	89%	46.1%
C=C1C(=O)O[C@H]2[C@H]1CC/C(COC(=O)c1cc3ccccc3s1)=C\CC[C@@]1(C)O[C@@H]21	-46.4% (active)	-51.1% (active)	-25.8% (active)	-61.6% (active)	-57.3% (active)	-74.4% (active)	-70.1% (active)	-51.1% (active)	-83.4% (active)	-71.3% (active)	-80.6% (active)	2.38% (active)	-67.2% (active)	-66.1% (active)	-88.8% (active)	-60.6% (active)	32%	-88.4% (active)	-63.3% (active)	-81.1% (active)
O=C(CSc1nc2ccc([N+](=O)[O-])cc2[nH]1)Nc1ccc([N+](=O)[O-])cc1	0.139% (active)	6.55% (active)	43.9%	36.2%	15.4%	-26.8% (active)	-3.09% (active)	24.4%	24.1%	21.4%	31.6%	14.3%	1.83% (active)	33.3%	29%	27%	21.2%	41.5%	9.35% (active)	24.5%
